A short description of assay [1]: qHTS assay for small molecule antagonists of peroxisome proliferator-activated receptor delta signaling (AID 588535; active = well fitted inhibition curve with a large enough effect in the signal ratio, with a control signal flat, not every such curve was filed as active; the % refers to the signal ratio;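 as to max response: cells co-treated with a PPAR-delta agonist as stimulator during compound exposure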). Particulars: HEK293T PPARd-UAS-bla, beta-lactamase FRET ratio, 18 h; 460 nm channel. An outline of the steps:
(§1)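 Compounds tested in titration on PPAR-delta-UAS-bla HEK293T cells grown in charcoal/dextran-stripped serum (2%); beta-lactamase activity read via CCF4 emission at 460 and 530 nm.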
(In general: In qHTS, concentration-response curves come from the screen itself.)

For assay [2], the target named is Peroxisome proliferator-activated receptor delta (Homo sapiens) (UniProt Q03181). The description is as above. To be noted: HEK293T PPARd-UAS-bla, beta-lactamase FRET ratio, 18 h; series mostly up to 76.7 µM. An outline of the steps:
as §1

For assay [3], the target named is Peroxisome proliferator-activated receptor gamma (Homo sapiens) (UniProt P37231). Kind of assay: qHTS assay for small molecule agonists of peroxisome proliferator-activated receptor gamma signaling (AID 588536; active = well fitted curve in the direction sought with a large enough effect in the signal ratio, with a control signal flat, not every such curve was filed as active; the % refers to the signal ratio;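 also: 0% = DMSO basal wells and 100% = rosiglitazone at 2 µM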). To be noted: HEK293 PPARg-UAS-bla, beta-lactamase ratio, 16 h, percent of rosiglitazone response, DMSO as zero; series mostly up to 76.7 µM. An outline of the steps:
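Beta-lactamase reporter read-out: CCF4 fluorescence (ex 405, em 460/530 nm) after 2 h at RT. HEK293 GeneBLAzer cells were treated for 16 h at 37 C. Hill fits gave EC50 and efficacy versus 2 uM rosiglitazone (100%) and DMSO (0%).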

Assay [4] concerns the target Vitamin D3 receptor (Homo sapiens) (UniProt P11473). Kind of assay: qHTS assay for small molecule antagonists of vitamin D receptor signaling (AID 588541; calls by dose curve;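 also: receptor activated by calcitriol during compound treatment; % is scaled to controls: 0 for no effect and ±100 for the full control effect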). Particulars: HEK293T VDR-UAS-bla, beta-lactamase ratio, antagonist mode; series mostly up to 76.7 µM. An outline of the steps:
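VDR-UAS-bla HEK293T cells (2000/well, 2% charcoal-stripped FBS) were treated with titrated compounds plus 1-alpha,25-dihydroxyvitamin D3 (50 nM or 3 nM final) for 16 h at 37 C. CCF4 beta-lactamase fluorescence was read; Hill fits gave IC50.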

The target is the same in assay [5]. Kind of assay: qHTS assay for small molecule agonists of vitamin D receptor signaling (AID 588543; calls by dose curve;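 also: 0% = DMSO basal and 100% = reference agonist control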). Particulars: HEK293T VDR-UAS-bla, beta-lactamase ratio, 16 h; series mostly up to 76.8 µM. An outline of the steps:
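GeneBLAzer VDR-UAS-bla HEK293T cells in 2% charcoal-stripped FBS medium were dosed with compound titrations for 16 h at 37 °C; CCF4 β-lactamase readout (405 nm ex, 460/530 nm em). EC50 and efficacy from Hill fits, normalized to 50 nM calcitriol (100%) and DMSO (0%).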

Assay [6] in a line: qHTS assay for small molecule agonists of retinoid X receptor alpha signaling (AID 588544; calls by dose curve;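 as to activation: 0% = DMSO basal wells and 100% = reference agonist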). Particulars: HEK293T RXRa-UAS-bla, beta-lactamase reporter, 18 h; 530 nm emission.
The target of assay [7] is Retinoic acid receptor RXR-alpha (Homo sapiens) (UniProt P19793). The assay is described as above. To be noted: HEK293T RXRa-UAS-bla, beta-lactamase reporter, 18 h; series mostly up to 76.7 µM.
Assay [8] addresses Thyroid hormone receptor beta (Homo sapiens) (UniProt P10828). Kind of assay: qHTS assay for small molecule agonists of thyroid hormone receptor beta signaling (AID 588545; calls by dose curve). To be noted: TR-UAS-bla GripTite HEK 293, beta-lactamase ratio, agonist mode, 18 h; series mostly up to 76.7 µM. An outline of the steps:
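HEK 293 TR-UAS-bla; agonist mode; 18 hrs, 37 C; CCF4, ex 405/em 460 and 530 nm; norm. T3 10 nM = 100%, DMSO = 0%; Hill fit → EC50, efficacy.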

Assay [9] is described as follows: qHTS assay for environmental chemicals that activate the Aryl hydrocarbon Receptor (AhR) signaling pathway (AID 651777). Also: % of control where 0% means no effect; nearly all actives have a fitted effect of over 15% in size. To be noted: 1A2-DRE human hepatoma cells, luciferase, 24 h; activation: stronger effect = higher value. An outline of the steps: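 Measured luciferase activity, read 30 min after One-Glo addition at room temperature, from human hepatoma cells bearing a dioxin response element–CYP1A2 promoter reporter and exposed to compound for 24 hr at 37 C.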

For assay [10], the target named is Peroxisome proliferator-activated receptor alpha (Homo sapiens) (UniProt Q07869). Kind of assay: qHTS assay for small molecule agonists of the peroxisome proliferator-activated receptor alpha (PPARalpha) signaling pathway (AID 651778). Also: % of control where 0% means no effect. Particulars: PathHunter PPARalpha complementation, chemiluminescence, 6 h; max response: stronger effect = higher value. An outline of the steps: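 Cells plated at 2,000/well and held overnight at 37 C, 5% CO2, then compound added by pin tool for 6 hr; after PathHunter detection reagent and 60 min at room temperature, chemiluminescence from enzyme complementation was read.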

Assay [11] in a line: qHTS assay for small molecule agonists of the antioxidant response element (ARE) signaling pathway measured by Nrf2-dependant transcriptional activity - cell viability counter screen (AID 720653; active = well fitted curve in the direction sought with a large enough effect in the repeat runs; an effect the other way counts as inactive or inconclusive; also: % is scaled to controls: 0 for no effect and ±100 for the full control effect). Particulars: ARE-bla HepG2 viability, CellTiter-Glo ATP luminescence, 16 h; max response: stronger effect = lower value. An outline of the steps: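 ARE-bla HepG2 cells (2,000/well) rested 5 hrs at 37C/5% CO2, then exposed to compounds in DMSO for 16 hrs. Viability was read in the same wells as intracellular ATP by luminescence, 30 min at room temperature after reagent addition.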

The nature of assay [12]: qHTS assay for cell viability of HEK293 cells (AID 743288). Also: % is scaled to controls: 0 for no effect and ±100 for the full control effect; nearly all actives have a fitted effect of over 50% in size. Particulars: ATP luminescence (CellTiter-Glo), 18 h; max response: stronger effect = lower value. An outline of the steps: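 After 18 h compound exposure at 37 C, parental HEK293 cells (2,000/well) are lysed with CellTiter-Glo and luminescence is read following 30 min at room temperature.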
In assay [13] the target is Nuclear receptor subfamily 1 group I member 2 (Rattus norvegicus) (UniProt Q9R1A7). Kind of assay: qHTS assay for small molecule activators of the rat pregnane X receptor (rPXR) signaling pathway (AID 651751; call rule not given here; also: 0% is about no effect). Particulars: rPXR reporter cells, luciferase (One-Glo), 24 h.
A short description of assay [14]: qHTS assay for small molecule activators of the human pregnane X receptor (PXR) signaling pathway (AID 720659; call rule not given here; also: 0% is about no effect). Particulars: DPX-2 HepG2 CYP3A4-luciferase, 24 h; series mostly up to 92.3 µM.
Assay [15] can be described thus: qHTS assay for small molecule antagonists of retinoid X receptor alpha signaling (AID 588546; active = well fitted inhibition curve with a large enough effect in the signal ratio, with a control signal flat, not every such curve was filed as active; the % refers to the signal ratio;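 also: cells stimulated with 9-cis-retinoic acid as agonist; % is scaled to controls: 0 for no effect and ±100 for the full control effect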). To be noted: HEK293T RXRa-UAS-bla, beta-lactamase ratio, antagonist mode; measured here: W530 green channel, cytotoxicity proxy. An outline of the steps:
(§2)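 Beta-lactamase reporter inhibition, read as CCF4 fluorescence ratio (ex 405, em 460/530 nm) after 2 h at RT. HEK293T UAS-bla cells, 2500/well, were stimulated with 9-cis-RA at 500 or 100 nM final alongside test compound for 18 h at 37 C.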

Assay [16] concerns the target Retinoic acid receptor RXR-alpha (Homo sapiens) (UniProt P19793). The assay is described as above. Particulars: HEK293T RXRa-UAS-bla, beta-lactamase ratio, antagonist mode. An outline of the steps:
as §2

Assay [17] can be described thus: qHTS assay for small molecule activators of the p53 signaling pathway (AID 651743; active = well fitted activation curve with a large enough effect in the signal ratio, not every such curve was filed as active; the % refers to the signal ratio; also: % of control where 0% means no effect). Particulars: HCT-116 p53RE-bla, beta-lactamase FRET ratio, 16 h; activation: stronger effect = higher value. An outline of the steps:
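Here HCT-116 cells with an integrated p53-responsive beta-lactamase gene were incubated with compounds (16 hours, 37 C) after a 5-hour plating period; beta-lactamase activity was detected as fluorescence intensity via B/G FRET substrate.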

Assay [18] is described as follows: qHTS assay for cell viability of the p53RE-bla HCT-116 cell line (AID 743292). Also: % is scaled to controls: 0 for no effect and ±100 for the full control effect; nearly all actives have a fitted effect of over 55% in size. To be noted: p53RE-bla HCT-116 viability, ATP luminescence, 16 h; series mostly up to 95 µM. An outline of the steps: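 Intracellular ATP of p53RE-bla HCT-116 cells measured by luciferase luminescence following 16 h compound incubation at 37 C; DMSO-only wells served as vehicle controls.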

Assay [19] can be described thus: qHTS assay for small molecule agonists of the antioxidant response element (ARE) signaling pathway measured by Nrf2-dependant transcriptional activity (AID 720636; active = well fitted curve in the direction sought with a large enough effect in the repeat runs; an effect the other way counts as inactive or inconclusive;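 also: HepG2 cells with an ARE-driven luciferase reporter; % of control where 0% means no effect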). Particulars: ARE-luc HepG2, Nrf2 luciferase reporter, 16 h; series mostly up to 92.4 µM. An outline of the steps:
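In HepG2 cells engineered with an Nrf2-responsive luciferase gene, ARE induction was quantified as luminescence after 16 hr compound treatment at 37 C.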

Assay [20] can be described thus: qHTS assay for small molecule activators of the nuclear factor-kappa B (NF-kB) signaling pathway (AID 651749; active = well fitted activation curve with a large enough effect in the signal ratio; the % refers to the signal ratio; also: % of control where 0% means no effect). Particulars: NF-kB-bla ME-180 cells, beta-lactamase FRET ratio, 16 h; activation: stronger effect = higher value. An outline of the steps: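 Beta-lactamase reporter expression, controlled by NF-kB response elements in ME-180 cells, was quantified fluorometrically via FRET disruption; cells at 2,000/well had been incubated with 23 nL test compound for 16 hr.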

Results filed as inconclusive are left out. The source made the active and inactive calls. Unless noted, calls follow the shape of the dose curve; as a rule, active = well fitted curve in the direction sought with a large enough effect; inconclusive = small, poorly fitted or top-dose-only effect, or another doubt; inactive = no such curve, though single readings can be large; an effect the other way counts as inactive or inconclusive.

These results are taken from PubChem BioAssay (NCATS).

Peroxisome proliferator-activated receptor delta (Homo sapiens), sequence (Q03181 whole entry, looked up): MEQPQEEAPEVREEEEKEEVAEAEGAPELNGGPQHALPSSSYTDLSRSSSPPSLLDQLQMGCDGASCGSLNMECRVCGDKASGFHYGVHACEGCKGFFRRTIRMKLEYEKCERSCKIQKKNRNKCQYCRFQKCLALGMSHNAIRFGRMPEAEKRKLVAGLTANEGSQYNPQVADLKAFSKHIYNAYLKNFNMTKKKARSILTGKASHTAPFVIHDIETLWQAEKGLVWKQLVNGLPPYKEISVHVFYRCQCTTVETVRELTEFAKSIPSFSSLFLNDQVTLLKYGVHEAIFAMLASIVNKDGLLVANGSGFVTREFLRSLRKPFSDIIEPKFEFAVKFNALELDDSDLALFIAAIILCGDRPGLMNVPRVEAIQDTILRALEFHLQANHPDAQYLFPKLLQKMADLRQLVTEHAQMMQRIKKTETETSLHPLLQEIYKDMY
Nuclear receptor subfamily 1 group I member 2 (Rattus norvegicus), sequence (Q9R1A7 whole entry, looked up): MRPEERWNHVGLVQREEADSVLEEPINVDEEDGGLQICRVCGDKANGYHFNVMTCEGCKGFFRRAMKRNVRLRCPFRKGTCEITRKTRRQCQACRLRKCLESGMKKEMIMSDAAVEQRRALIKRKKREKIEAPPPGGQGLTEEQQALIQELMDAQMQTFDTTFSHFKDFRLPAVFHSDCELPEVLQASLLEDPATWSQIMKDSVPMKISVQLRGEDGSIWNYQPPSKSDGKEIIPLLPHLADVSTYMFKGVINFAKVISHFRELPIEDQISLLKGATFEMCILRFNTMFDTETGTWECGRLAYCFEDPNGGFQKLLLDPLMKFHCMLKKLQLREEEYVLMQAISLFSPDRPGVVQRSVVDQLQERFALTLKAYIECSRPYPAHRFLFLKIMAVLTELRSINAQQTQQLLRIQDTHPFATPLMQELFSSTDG
Vitamin D3 receptor (Homo sapiens), sequence (P11473 whole entry, looked up): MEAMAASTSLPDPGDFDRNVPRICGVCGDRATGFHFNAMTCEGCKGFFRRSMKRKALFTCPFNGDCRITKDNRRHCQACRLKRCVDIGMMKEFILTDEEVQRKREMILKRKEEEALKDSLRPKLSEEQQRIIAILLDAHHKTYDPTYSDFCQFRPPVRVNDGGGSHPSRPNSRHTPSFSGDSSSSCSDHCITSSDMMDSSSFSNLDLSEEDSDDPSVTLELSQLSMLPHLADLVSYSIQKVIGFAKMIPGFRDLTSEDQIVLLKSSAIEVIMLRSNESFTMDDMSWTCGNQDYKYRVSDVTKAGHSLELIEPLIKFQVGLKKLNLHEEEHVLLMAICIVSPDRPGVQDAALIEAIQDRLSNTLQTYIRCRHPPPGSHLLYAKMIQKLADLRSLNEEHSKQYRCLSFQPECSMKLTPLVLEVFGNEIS
Thyroid hormone receptor beta (Homo sapiens), sequence (P10828 whole entry, looked up): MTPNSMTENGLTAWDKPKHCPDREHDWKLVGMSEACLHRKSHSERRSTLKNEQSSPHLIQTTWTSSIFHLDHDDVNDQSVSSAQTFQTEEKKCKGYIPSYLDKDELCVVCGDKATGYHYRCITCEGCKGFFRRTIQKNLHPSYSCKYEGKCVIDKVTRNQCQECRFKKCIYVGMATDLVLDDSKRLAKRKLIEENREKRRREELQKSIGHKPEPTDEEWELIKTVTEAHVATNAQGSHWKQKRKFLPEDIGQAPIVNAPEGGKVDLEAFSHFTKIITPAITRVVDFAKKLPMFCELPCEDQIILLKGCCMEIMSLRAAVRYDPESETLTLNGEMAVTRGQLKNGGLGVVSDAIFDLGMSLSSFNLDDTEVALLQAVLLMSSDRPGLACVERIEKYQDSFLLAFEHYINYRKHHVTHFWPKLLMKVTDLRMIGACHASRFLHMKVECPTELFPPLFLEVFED
Retinoic acid receptor RXR-alpha (Homo sapiens), sequence (P19793 whole entry, looked up): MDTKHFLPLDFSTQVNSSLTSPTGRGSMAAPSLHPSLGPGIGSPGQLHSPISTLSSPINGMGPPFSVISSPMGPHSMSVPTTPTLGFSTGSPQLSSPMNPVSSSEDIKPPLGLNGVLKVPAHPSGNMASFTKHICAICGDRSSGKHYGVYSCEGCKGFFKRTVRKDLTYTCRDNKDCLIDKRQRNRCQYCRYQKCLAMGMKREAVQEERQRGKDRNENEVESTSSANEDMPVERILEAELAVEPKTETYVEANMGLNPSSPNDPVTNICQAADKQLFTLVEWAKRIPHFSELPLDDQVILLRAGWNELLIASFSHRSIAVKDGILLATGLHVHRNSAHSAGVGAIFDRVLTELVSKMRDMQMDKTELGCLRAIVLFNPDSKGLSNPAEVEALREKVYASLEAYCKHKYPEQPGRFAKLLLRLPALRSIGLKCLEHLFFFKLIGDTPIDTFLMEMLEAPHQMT
Peroxisome proliferator-activated receptor alpha (Homo sapiens), sequence (Q07869 whole entry, looked up): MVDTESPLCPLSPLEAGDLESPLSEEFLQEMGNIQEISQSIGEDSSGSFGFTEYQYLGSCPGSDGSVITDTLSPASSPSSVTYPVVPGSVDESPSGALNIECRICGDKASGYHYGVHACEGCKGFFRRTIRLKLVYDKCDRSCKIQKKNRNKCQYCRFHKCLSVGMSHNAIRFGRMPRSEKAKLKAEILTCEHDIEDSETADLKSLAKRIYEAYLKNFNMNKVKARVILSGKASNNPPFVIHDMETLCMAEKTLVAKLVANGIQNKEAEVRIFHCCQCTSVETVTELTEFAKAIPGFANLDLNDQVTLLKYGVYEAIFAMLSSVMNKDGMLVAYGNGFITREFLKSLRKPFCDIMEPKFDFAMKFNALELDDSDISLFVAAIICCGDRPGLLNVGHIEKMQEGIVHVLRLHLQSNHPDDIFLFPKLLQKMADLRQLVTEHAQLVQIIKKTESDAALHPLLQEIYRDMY
Peroxisome proliferator-activated receptor gamma (Homo sapiens), sequence (P37231 whole entry, looked up): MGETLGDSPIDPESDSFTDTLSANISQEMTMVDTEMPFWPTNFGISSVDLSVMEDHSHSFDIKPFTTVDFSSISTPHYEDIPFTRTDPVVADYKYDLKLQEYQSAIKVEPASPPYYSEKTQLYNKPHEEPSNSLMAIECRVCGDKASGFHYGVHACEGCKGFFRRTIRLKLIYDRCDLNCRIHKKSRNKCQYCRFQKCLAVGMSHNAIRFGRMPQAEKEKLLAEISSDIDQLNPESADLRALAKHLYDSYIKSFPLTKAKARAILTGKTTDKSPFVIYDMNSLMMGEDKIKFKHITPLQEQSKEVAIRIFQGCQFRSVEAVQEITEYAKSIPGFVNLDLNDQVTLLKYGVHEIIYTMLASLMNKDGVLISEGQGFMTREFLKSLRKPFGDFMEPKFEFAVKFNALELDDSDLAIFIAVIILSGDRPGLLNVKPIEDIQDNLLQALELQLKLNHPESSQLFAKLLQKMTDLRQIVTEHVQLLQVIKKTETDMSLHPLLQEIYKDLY

For `CCOC(=O)COc1cc(-n2ncc(C(F)(F)F)c(C)c2=O)c(F)cc1Cl`, the max response is -4.58% in [1]; 9.89% in assay [6]; -2.22% (inactive) in [10]; 9.1% (inactive) in assay [11]; 2.7% (inactive) in assay [12]; -8.22% (inactive) in assay [13]. Further, the Potency result in assay [2], in assay [4], in [7] and in assay [8] was “inactive” each time. In addition, the result in [3], in [5] and in assay [14] was inactive. The activation in [9] was -2.83% (inactive).

In the case of `CCOC(=O)CCCCCCCCC(=O)OCC`, the result in assay [3] and in assay [14] was inactive. In addition, the Potency result in assay [4], in assay [7], in [8] and in [18] was “inactive” in each case. For the same compound, the max response in [6] was 3.8%; in assay [15] it was -7.52%; in assay [16], 0.487% (inactive); in [10], -3.28% (inactive); in assay [11], -13.4% (inactive); in [12], -4.17% (inactive). The max response in [13] was 2.58% (inactive). Moreover, the activation is -5.93% (inactive) in [17] and 0.108% (inactive) in assay [9].

As for `CCCCCCCCCCCCCCCCN(C)C`, the max response in assay [1] is -16.5%; in assay [6], -18.2%; in [15], -9.65%; in assay [10] it was -0.399% (inactive); in [11] it was -13% (inactive); in [12], -6.67% (inactive). In assay [13], the max response was 2.85% (inactive). Moreover, the Potency entry in assay [2], in assay [7], in assay [8], in assay [19] and in [18] was “inactive” throughout. For the same compound, the activation in [17] is -1.17% (inactive); in assay [9], 0.752% (inactive). Also, in assay [14], the result was inactive.

On to `CCOC(=O)c1ccccc1C`, for which the result in [3] and in assay [14] was inactive. Further, the max response is -8.14% in [6]; -9.25% in assay [15]; 1.73% (inactive) in assay [16]; -0.0686% (inactive) in [10]; 1% (inactive) in [13]. Moreover, the Potency result in [7], in assay [8] and in assay [18] was “inactive” throughout. For the same compound, the activation is 2.88% (inactive) in assay [17], 0.727% (inactive) in assay [20] and -0.718% (inactive) in assay [9].

Take `O=[N+]([O-])C(CO)(CO)CO`: the max response in assay [1] is 26.9%; in [6], -11.5%; in assay [15], -5.31%; in assay [16] it was 4.16% (inactive); in [12], -13.7% (inactive); in [13], 0.128% (inactive). The Potency entry in [2], in assay [7] and in assay [8] was “inactive” throughout. Further, the result in assay [3] and in [14] was inactive. Moreover, the activation was 7.94% (inactive) in [17], 0.34% (inactive) in assay [20] and -1.19% (inactive) in [9].

Take `COC(=O)c1ccc(C(=O)OC)cc1`: the outcome in assay [3] and in [5] was inactive. The Potency result in assay [4], in assay [7], in assay [8], in assay [19] and in assay [18] was “inactive” in each case. Moreover, the max response in [6] is -4.51%; in assay [15] it was -0.742%; in assay [10], -0.437% (inactive); in [11], -4.69% (inactive); in [12], -3.92% (inactive); in assay [13], 2.11% (inactive). Moreover, the activation is -0.624% (inactive) in assay [20] and 2.27% (inactive) in assay [9].

On to `C=C(C)C(=O)OCCC[Si](OC)(OC)OC`, for which the max response is 51.6% in assay [1]; -14.5% in [6]; -3.97% in assay [15]; -21.4% (inactive) in assay [16]; -1.45% (inactive) in [10]; -0.904% (inactive) in assay [11]. The results for the max response in [12] and in [13] were -1.87% (inactive) and -1.68% (inactive), respectively. Besides, the Potency result in [2], in assay [7], in assay [8] and in [18] was “inactive” each time. Further, the outcome in assay [3] was inactive. The figures for the activation in assay [20] and in [9] were -3.72% (inactive) and -2.37% (inactive), respectively.
